# Like-named read-outs stand apart in the source and are kept apart here.
# How the values were obtained:
# Parameters in all cases: species or system human, MV4-11 + K-562 + COLO205 + SK-N-BE2 + OVCAR-8
# STK10 = details: read-out: apparent Kd, n = 1
# CDK7 = details: read-out: apparent Kd, n = 1
# CDKL5 = details: read-out: apparent Kd; compound concentrations:100 nM and 1000 nM (sheet 'Samples'); n = 1
# ERCC2 = details: read-out: apparent Kd, n = 1
# FER = details: read-out: apparent Kd, n = 1
# PIP4K2C = details: read-out: apparent Kd, n = 1
# PLK4 = details: read-out: apparent Kd, n = 1
# PRKAA1 = details: read-out: apparent Kd, n = 1
# PRKAG1 = details: read-out: apparent Kd, n = 1
# PTK2B = details: read-out: apparent Kd, n = 1
# PTK2 = details: read-out: apparent Kd, n = 1
# RPS6KA6 = details: read-out: apparent Kd, n = 1
# MARK4 = details: read-out: apparent Kd, compound concentrations: 100 nM and 1000 nM (sheet 'Samples'), n = 1
# PRKCQ = details: read-out: apparent Kd, n = 1
# LATS1 = details: read-out: apparent Kd, n = 1
# PRKD3 = details: read-out: apparent Kd, n = 1
# PRKD2 = details: read-out: apparent Kd; compound concentrations:100 nM and 1000 nM (sheet 'Samples'); n = 1
# MYLK3 = details: read-out: apparent Kd; compound concentrations:100 nM and 1000 nM (sheet 'Samples'); n = 1
# PRKCD = details: read-out: apparent Kd; compound concentrations:100 nM and 1000 nM (sheet 'Samples'); n = 1
# [1] = compound concentrations:100 nM and 1000 nM (sheet 'Samples')
compound,measurement,setting,value
Cc1ccc(Nc2ccnc(Nc3ccc4c(c3)CS(=O)(=O)C4)n2)cc1O.Cl [GW579362A],potency estimated from few doses,"STK10; compound concentrations: 100 nM and 1000 nM (sheet 'Samples'), CATDS: 3.2691719677524503E-2",950 nM
CC(C)N1CCC(n2cnc(-c3ccc(F)cc3)c2-c2ccnc(N)n2)CC1 [SB-223132],potency estimated from few doses,CDK7; [1],310 nM
same,potency estimated from few doses,CDKL5,1520 nM
same,potency estimated from few doses,ERCC2; [1],206 nM
same,potency estimated from few doses,FER; [1],358 nM
same,potency estimated from few doses,PIP4K2C; [1],1200 nM
same,potency estimated from few doses,PLK4; [1],757 nM
same,potency estimated from few doses,PRKAA1; [1],631 nM
same,potency estimated from few doses,PRKAG1; [1],884 nM
same,potency estimated from few doses,PTK2B; [1],378 nM
same,potency estimated from few doses,PTK2; [1],433 nM
same,potency estimated from few doses,RPS6KA6; [1],466 nM
same,potency estimated from few doses,STK10; [1],2020 nM
CN(c1ccc(NC(=O)N2CCN(CCCN3CCOCC3)CC2)cc1)c1ccnc(Nc2ccc(CS(C)(=O)=O)cc2)n1.Cl [GW830899A],potency estimated from few doses,"CDK7; compound concentrations: 100 nM and 1000 nM (sheet 'Samples'), CATDS: 3.2126813899460802E-2",560 nM
same,potency estimated from few doses,"ERCC2; compound concentrations: 100 nM and 1000 nM (sheet 'Samples'), CATDS: 3.5571834197337601E-2",471 nM
same,potency estimated from few doses,"FER; compound concentrations: 100 nM and 1000 nM (sheet 'Samples'), CATDS: 2.4500715622852599E-2",940 nM
same,potency estimated from few doses,MARK4; CATDS: 2.1363637318540001E-2,1290 nM
same,potency estimated from few doses,"PRKAA1; compound concentrations: 100 nM and 1000 nM (sheet 'Samples'), CATDS: 2.4895545924416802E-2",909 nM
same,potency estimated from few doses,"PRKAG1; compound concentrations: 100 nM and 1000 nM (sheet 'Samples'), CATDS: 2.3560969184091798E-2",1020 nM
same,potency estimated from few doses,"PRKCQ; compound concentrations: 100 nM and 1000 nM (sheet 'Samples'), CATDS: 2.35958557762035E-2",1020 nM
same,potency estimated from few doses,"PTK2; compound concentrations: 100 nM and 1000 nM (sheet 'Samples'), CATDS: 2.9725199889124199E-2",643 nM
Cl.Nc1c(C(=O)c2cccc(C#CCN3CCCCC3)c2)cnn1-c1ccc(F)cc1 [RO1154461-001],potency estimated from few doses,"CDK7; compound concentrations: 100 nM and 1000 nM (sheet 'Samples'), CATDS: 4.6552483673456102E-2",74.1 nM
same,potency estimated from few doses,"ERCC2; compound concentrations: 100 nM and 1000 nM (sheet 'Samples'), CATDS: 5.2130998617594002E-2",63.2 nM
same,potency estimated from few doses,"FER; compound concentrations: 100 nM and 1000 nM (sheet 'Samples'), CATDS: 4.9023130772968097E-2",68.9 nM
same,potency estimated from few doses,"LATS1; compound concentrations: 100 nM and 1000 nM (sheet 'Samples'), CATDS: 1.0207334677420601E-2",1780 nM
same,potency estimated from few doses,MARK4; CATDS: 1.0984902394488599E-2,1350 nM
same,potency estimated from few doses,"PIP4K2C; compound concentrations: 100 nM and 1000 nM (sheet 'Samples'), CATDS: 1.00291751764076E-2",1910 nM
same,potency estimated from few doses,"PLK4; compound concentrations: 100 nM and 1000 nM (sheet 'Samples'), CATDS: 1.52727578092353E-2",534 nM
same,potency estimated from few doses,"PRKAA1; compound concentrations: 100 nM and 1000 nM (sheet 'Samples'), CATDS: 1.6696552241267201E-2",436 nM
same,potency estimated from few doses,"PRKAG1; compound concentrations: 100 nM and 1000 nM (sheet 'Samples'), CATDS: 3.6022361277962302E-2",108 nM
same,potency estimated from few doses,"PRKCQ; compound concentrations: 100 nM and 1000 nM (sheet 'Samples'), CATDS: 1.06314955132201E-2",1520 nM
same,potency estimated from few doses,"PRKD3; compound concentrations: 100 nM and 1000 nM (sheet 'Samples'), CATDS: 9.8039284052072601E-3",2110 nM
same,potency estimated from few doses,"PTK2B; compound concentrations: 100 nM and 1000 nM (sheet 'Samples'), CATDS: 4.70772148713983E-2",72.9 nM
same,potency estimated from few doses,"PTK2; compound concentrations: 100 nM and 1000 nM (sheet 'Samples'), CATDS: 1.89593095974224E-2",333 nM
same,potency estimated from few doses,"RPS6KA6; compound concentrations: 100 nM and 1000 nM (sheet 'Samples'), CATDS: 1.98632860807328E-2",303 nM
same,potency estimated from few doses,"STK10; compound concentrations: 100 nM and 1000 nM (sheet 'Samples'), CATDS: 1.0028252220669101E-2",1910 nM
Cc1cccc(-c2nc(Nc3ccncc3)c3sccc3n2)n1 [GW869641X],potency estimated from few doses,PRKD2,1.4 nM
same,potency estimated from few doses,PRKD3; [1],3.56 nM
same,potency estimated from few doses,STK10; [1],1730 nM
NCCNS(=O)(=O)c1ccc(-c2ccnc3[nH]ccc23)cc1 [GSK977617A],potency estimated from few doses,CDK7; [1],159 nM
same,potency estimated from few doses,ERCC2; [1],203 nM
same,potency estimated from few doses,FER; [1],238 nM
same,potency estimated from few doses,LATS1; [1],121 nM
same,potency estimated from few doses,MYLK3,996 nM
same,potency estimated from few doses,PLK4; [1],584 nM
same,potency estimated from few doses,PRKAA1; [1],453 nM
same,potency estimated from few doses,PRKCD,1080 nM
same,potency estimated from few doses,PRKCQ; [1],1950 nM
same,potency estimated from few doses,PTK2B; [1],335 nM
same,potency estimated from few doses,PTK2; [1],343 nM
same,potency estimated from few doses,RPS6KA6; [1],373 nM
same,potency estimated from few doses,STK10; [1],2400 nM
